High-throughput results as filed in PubChem BioAssay.
This is a sample that favours compounds with a hit; in the whole collection about 19% have one here.
DT40 TDP1 no CPT = qHTS for Inhibitors of human tyrosyl-DNA phosphodiesterase 1 (TDP1): qHTS in cells in absence of CPT; DT40 Tdp1-/- hTDP1 cells, no CPT, ATP luminescence, 48 h; Potency, µM (highest dose often 46.2 µM), inactives show top-dose activity change, negative = growth inhibition, most hits filed as inhibitors; 420,000 compounds, 15% hits; AID 686978, 2013; note: potency is the fitted concentration of half-maximal effect; nearly all actives have a fitted effect of over 55% in size
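No-CPT arm: Tdp1-/-;hTDP1 DT40 cells (400/well) plus compounds, incubated ≥48 hr at 37 °C. Readout CellTiter-Glo luminescence.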
TDP1 cell CPT = qHTS for Inhibitors of human tyrosyl-DNA phosphodiesterase 1 (TDP1): qHTS in cells in presence of CPT. Potency, µM (highest dose often 46.2 µM), without a hit: at the top dose activity change, negative = growth inhibition, actives largely listed as inhibitors. chicken DT40 Tdp1-/-;hTDP1 cells + 20 nM CPT, ATP luminescence, 48 h. 420,000 compounds, 12% hits; note: potency is the fitted concentration of half-maximal effect; nearly all actives have a fitted effect of over 55% in size
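Cell growth measured by CellTiter-Glo luminescence after a minimum 48 h, 37 C compound exposure with 20 nM CPT in Tdp1-knockout DT40 cells stably expressing hTDP1, seeded 400/well; qHTS titration format.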
ELG1 repair inh = qHTS screen for small molecules that inhibit ELG1-dependent DNA repair in human embryonic kidney (HEK293T) cells expressing luciferase-tagged ELG1; HEK293T ELG1-luciferase reporter, luminescence, 16 h; DNA damage induced by 5-fluorouridine; Potency, µM (doses to about 46.1 µM), for inactives: at the highest dose activity change, negative = inhibition, hits mostly inhibitors; 330,000 compounds, 2.3% hits; note: potency is the fitted concentration of half-maximal effect; nearly all actives have a fitted effect of over 55% in size
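Overnight (16 hr) co-exposure of 2,000 cells/well to 5-fluorouridine and compound at 37 °C preceded detection. Luciferase was quantified via ONE-Glo luminescence; loss of signal denotes inhibition.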
TDP1 inh = qHTS Assay for Inhibitors of Tyrosyl-DNA Phosphodiesterase (TDP1) | Tyrosyl-DNA phosphodiesterase 1 (Homo sapiens), Q9NUW8 | recombinant TDP1, AlphaScreen DNA substrate cleavage | Potency, µM (titrated, usually from 130 µM), for inactives: at the highest dose activity change, negative = inhibition, hits mostly inhibitors | 350,000 compounds, 0.28% hits | AID 485290, 2010; note: potency is the fitted concentration of half-maximal effect; nearly all actives have a fitted effect of over 40% in size
Target sequence (Q9NUW8 whole entry, looked up): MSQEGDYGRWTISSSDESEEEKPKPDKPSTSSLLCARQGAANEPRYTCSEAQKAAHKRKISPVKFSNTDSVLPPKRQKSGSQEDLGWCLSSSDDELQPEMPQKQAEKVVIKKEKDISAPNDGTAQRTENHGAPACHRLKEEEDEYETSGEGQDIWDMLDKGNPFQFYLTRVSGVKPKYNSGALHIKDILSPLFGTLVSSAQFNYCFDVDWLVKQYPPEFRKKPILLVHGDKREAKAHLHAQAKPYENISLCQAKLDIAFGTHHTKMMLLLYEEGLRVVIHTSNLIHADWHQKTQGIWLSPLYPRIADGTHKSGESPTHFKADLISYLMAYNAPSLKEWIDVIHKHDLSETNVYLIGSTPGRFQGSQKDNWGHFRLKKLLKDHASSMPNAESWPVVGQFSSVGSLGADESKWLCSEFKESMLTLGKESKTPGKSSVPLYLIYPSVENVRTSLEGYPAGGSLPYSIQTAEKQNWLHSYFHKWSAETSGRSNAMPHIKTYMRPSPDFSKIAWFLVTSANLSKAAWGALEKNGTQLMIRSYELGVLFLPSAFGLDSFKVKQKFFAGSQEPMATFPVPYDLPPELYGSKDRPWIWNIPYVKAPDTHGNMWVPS
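Signal: AlphaScreen proximity between streptavidin donor and anti-FITC acceptor beads on intact substrate. Reaction: Tdp1 1 nM, substrate 15 nM final, 5 min RT after 15 min compound preincubation.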
Giardia kill = Small Molecules that selectively kill Giardia lamblia: qHTS. activity change, % at 7.66 µM, hits read low. 340,000 compounds, 0.15% hits. Giardia lamblia trophozoite viability. AID 540267, 2011; in the data active = activity change below about -80%; inconclusive = between about -30% and that limit;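 note: parasites exposed to compound for two days anaerobically before the ATP read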
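Giardia trophozoites, 100 cells per well, were exposed to compounds for 48 hrs at 37 deg C under anaerobic conditions; viability was then read as ATP content by bioluminescence after 15-30 min at room temperature.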
IL1B secr inh = qHTS for Inhibitors of Inflammasome Signaling: IL-1-beta AlphaLISA Primary Screen; 360,000 compounds, 4.7% hits; activity change, % at 57.5 µM; AID 743279, 2014; THP-1 LPS/ATP IL-1B secretion, AlphaLISA, 16 h; active compounds read low; in the data active = activity change below about -50%; inconclusive = mostly about -30% to -49%
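THP-1 cells pretreated 1 hr with compounds (up to 57.5 uM final), then stimulated with LPS (250 ng/mL final) plus ATP (1.25 mM final); secreted IL-1B measured by AlphaLISA after 16 hr, decreased signal indicating inhibition.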
Active calls of the source: *; [ ] = remark or other dose. Unless noted, calls come from the whole dose curve; as a rule, active = well fitted curve in the direction sought with a large enough effect; inconclusive = small, poorly fitted or top-dose-only effect, or another doubt; inactive = no such curve, though single readings can be large; an effect the other way counts as inactive or inconclusive. % is set by controls: 0 for no effect and ±100 for the full control effect.

Results for Cc1ccc(C)c(N2CCN(C(=O)c3ccc4nc(-c5ccco5)c(-c5ccco5)nc4c3)CC2)c1 ?
DT40 TDP1 no CPT: 23µM*; TDP1 cell CPT: inconclusive; ELG1 repair inh: inconclusive; TDP1 inh: 6%; Giardia kill: 15; IL1B secr inh: inconclusive

What do the screens show for `COc1cc(NC(=O)c2c3c(nc4ccccc24)CCC3)cc(OC)c1`?
DT40 TDP1 no CPT: -8%; TDP1 cell CPT: -29%; ELG1 repair inh: 11%; TDP1 inh: 2%; Giardia kill: 5; IL1B secr inh: 13

Results for Cc1cccc(N2CCN(C(=O)C3CCN(C(=O)c4cc5sccc5n4C)CC3)CC2C)c1 (stereo not given) ?
DT40 TDP1 no CPT: 5.2µM*; TDP1 cell CPT: 13µM*; TDP1 inh: 2%

How did O=C(c1ccc(S(=O)(=O)Nc2ccc(F)cc2)cc1)N1CCN(c2ccccn2)CC1 do in these assays?
DT40 TDP1 no CPT: 18µM*; TDP1 cell CPT: inconclusive; ELG1 repair inh: 16µM*; TDP1 inh: 2%; Giardia kill: 38; IL1B secr inh: -54*

How did COCC(=O)Nc1c(C(=O)Nc2ccc3c(c2)OCCO3)oc2ccccc12 do in these assays?
DT40 TDP1 no CPT: inconclusive; TDP1 cell CPT: -21%; ELG1 repair inh: inconclusive; TDP1 inh: 4%; Giardia kill: -5; IL1B secr inh: inconclusive

How did CCOC(=O)C1CCN(C(=O)c2ccccc2NS(=O)(=O)c2ccc(C)cc2)CC1 do in these assays?
DT40 TDP1 no CPT: -16%; TDP1 cell CPT: inconclusive; ELG1 repair inh: -10%; TDP1 inh: 7%; Giardia kill: -8; IL1B secr inh: 0

How did COc1ccccc1CC(=O)NCCN1CCCCC1 do in these assays?
DT40 TDP1 no CPT: 2%; TDP1 cell CPT: 12%; ELG1 repair inh: -2%; Giardia kill: -2; IL1B secr inh: 6

What do the screens show for `COc1ccc(CCC(=O)Nc2ccc(N3CCOCC3)c(S(=O)(=O)Nc3ccc(OC)cc3)c2)cc1`?
DT40 TDP1 no CPT: inconclusive; TDP1 cell CPT: inconclusive; Giardia kill: -1; IL1B secr inh: 0

Results for Cc1ccc(S(=O)(=O)N2CCCC(C(=O)N3CCN(c4ccccc4)CC3)C2)cc1 (stereo not given) ?
DT40 TDP1 no CPT: 18µM*; TDP1 cell CPT: 18µM*; ELG1 repair inh: 21µM*; TDP1 inh: 4%; Giardia kill: 10; IL1B secr inh: 0

What do the screens show for `CC(=O)Nc1cccc(NC(=O)Nc2ccc(F)cc2F)c1`?
DT40 TDP1 no CPT: inconclusive; TDP1 cell CPT: 14%; ELG1 repair inh: inconclusive; TDP1 inh: 0%; Giardia kill: -7; IL1B secr inh: 9

What do the screens show for `COc1cccc(OC)c1OCCCNC1CCCC1`?
DT40 TDP1 no CPT: 1%; TDP1 cell CPT: -24%; ELG1 repair inh: -5%; TDP1 inh: 2%; Giardia kill: 15; IL1B secr inh: -4

How did Cc1cccc(N2C(=O)N(Cc3cc(=O)n4ccccc4n3)c3ccccc3S2(=O)=O)c1 do in these assays?
DT40 TDP1 no CPT: 26µM*; TDP1 cell CPT: inconclusive; TDP1 inh: 2%

What do the screens show for `C=CCC1(CC=C)CCCN1C(=O)c1ccc2oc(CCCC)nc2c1`?
DT40 TDP1 no CPT: 10µM*; TDP1 cell CPT: 12µM*; IL1B secr inh: -24

Results for C=CC(COCc1ccccc1)N(Cc1ccc(OC)cc1)S(=O)(=O)c1ccccc1Br (stereo not given) ?
DT40 TDP1 no CPT: inconclusive; TDP1 cell CPT: inconclusive; ELG1 repair inh: -16%; TDP1 inh: -3%; Giardia kill: 5; IL1B secr inh: 24
